Compounds with a hit are over-represented: about 3.4% of the library has one in this group of screens.
HTT ATP protect – protects HTT-Q103 PC12 cells, measured by ATP; Potency, µM (doses to about 56.4 µM), inactives show cytoprotection (ATP increase), actives largely listed as activators; PC12 HTT-Q103 induced, cytoprotection, ATP luminescence, 40 h; hit rate 0.14% among 230,000; AID 1471; note: potency is the fitted concentration of half-maximal effect; % of control where 0% means no effect; nearly all actives have a fitted effect of over 45% in size
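Rat PC12, Q103 Htt exon1-GFP fusion, ecdysone promoter; tebufenozide inducer 100 nM final; compound titration; qHTS, 1500 cells/well; ATPlite luminescent read.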
IMPase inh – IMPase inhibition in cells; P97697; CHO-M1 cells, IP1 accumulation, HTRF TR-FRET ratio; inhibition (IP1 accumulation), % at 46.1 µM; 120,000 tested, under 10 active; AID 901; active = well fitted curve in the direction sought with a large enough effect in the signal ratio, not every such curve was filed as active; inconclusive = small, poorly fitted or top-dose-only effect, or a change in a side signal; inactive = no such curve, though single readings can be large or run the other way; the % refers to the signal ratio;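 note: cells stimulated with carbachol in lithium chloride buffer; plate controls were DMSO basal wells for no effect and reference inhibitor wells for full effect; higher means more IMPase inhibition seen as more IP1 and lower FRET ratio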
Target sequence (P97697 whole entry, looked up): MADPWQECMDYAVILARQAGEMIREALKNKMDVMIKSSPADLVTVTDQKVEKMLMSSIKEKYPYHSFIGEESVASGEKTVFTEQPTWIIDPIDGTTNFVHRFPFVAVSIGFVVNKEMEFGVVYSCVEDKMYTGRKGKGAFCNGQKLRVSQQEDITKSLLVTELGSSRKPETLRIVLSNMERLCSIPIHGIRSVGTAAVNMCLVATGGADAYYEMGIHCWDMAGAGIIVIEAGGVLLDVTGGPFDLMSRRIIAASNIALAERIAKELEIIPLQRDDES
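Cellular IMPase inhibition is scored as a rise in cytosolic IP1, detected by competitive TR-FRET between d2-labelled IP1 and a europium anti-IP1 antibody. M1-expressing CHO cells were stimulated with carbachol for 30 min at 37C, with lithium (50 mM LiCl) present in the buffer.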
NPSR antagonist – blocks cAMP signaling of the human neuropeptide S receptor. Q6W5P4. CHO-NPSR cells, cAMP TR-FRET, antagonist mode. Potency, µM (top dose mostly 38.3 µM), without a hit: at the top dose activity change, negative = inhibition, usual class: inhibitors. hit rate 1% among 220,000. AID 1461; note: potency is the fitted concentration of half-maximal effect; % is set by controls: 0 for no effect and ±100 for the full control effect; nearly all actives have a fitted effect of over 50% in size
Target sequence (Q6W5P4 whole entry, looked up): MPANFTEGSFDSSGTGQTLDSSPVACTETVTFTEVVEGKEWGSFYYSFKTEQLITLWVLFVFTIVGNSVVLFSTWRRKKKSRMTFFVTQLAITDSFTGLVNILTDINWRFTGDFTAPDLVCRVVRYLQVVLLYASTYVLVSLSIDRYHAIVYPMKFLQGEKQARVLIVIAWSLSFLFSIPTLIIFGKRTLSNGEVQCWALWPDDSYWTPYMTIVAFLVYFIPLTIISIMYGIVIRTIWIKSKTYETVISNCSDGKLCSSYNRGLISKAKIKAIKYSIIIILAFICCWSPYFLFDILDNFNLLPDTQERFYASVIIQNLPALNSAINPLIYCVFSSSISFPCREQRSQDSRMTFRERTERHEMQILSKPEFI
HTT aggregate – reduces HttQ103-GFP aggregates in PC12 cells. PC12 HttQ103-GFP aggregates, Acumen cytometry, 40 h. Potency, µM (titrated, usually from 46.1 µM), for inactives: top-dose activity change, negative = inhibition, actives largely listed as inhibitors. hit rate 1.1% among 220,000. AID 1688; note: potency is the fitted concentration of half-maximal effect; % is set by controls: 0 for no effect and ±100 for the full control effect; nearly all actives have a fitted effect of over 60% in size
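Multiplexed with ATP-based cell death, this channel scores GFP aggregates in PC12 cells expressing inducible HTTex1-Q103-GFP. Induction used 100 nM tebufenozide; compounds were tested in concentration series.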
IMPase Li inh – membrane-permeable IMPase blocker, potentiated with lithium | CHO-M1 cells, IP1 TR-FRET (IP-One), carbachol + lithium | Potency, µM (highest dose often 59.4 µM), for the others: at the top dose activity, negative = IMPase inhibition, actives largely listed as inhibitors | hit rate 0.35% among 210,000;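 note: IP1 builds up when IMPase is blocked and the TR-FRET signal falls; potency is the fitted concentration of half-maximal effect; plate controls were basal vehicle for no effect and high inhibitor control for full effect; nearly all actives have a fitted effect of over 50% in size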
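CHO cells stably expressing M1 receptor (2000/well, cultured 16–30 h) treated 30 min at 37C with compound plus low lithium. Cytosolic IP1 by TR-FRET (665/620 ratio and 620 channel) after 10 min lysis; AC50 by Hill fit.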
PNC inhibitor – perinucleolar compartment assembly inhibition. PC3M PTB-GFP, PNC prevalence imaging, 16 h; active compounds read low. activity change (PNC), negative = inhibition, % at 10 µM. hit rate 3.1% among 140,000;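 active = readout at or below -70, meaning at least 70% loss of cells showing the perinucleolar compartment, a nuclear body marking cancer cells; inconclusive = readout between -30 and a set limit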;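 note: plate controls were DMSO wells for no effect and camptothecin positive control wells for full effect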
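Read-out is percentage of cells bearing a perinucleolar compartment, from automated 20x imaging of fixed, Hoechst-stained PC3M PTB-GFP cells. Cells were seeded 4 h, then exposed 16 h to compound (23 nl of library stock) in duplicate plates.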
The depositor's hits bear a star; [ ] = remark or other dose. Unless noted, calls come from the whole dose curve; as a rule, active = well fitted curve in the direction sought with a large enough effect; inconclusive = small, poorly fitted or top-dose-only effect, or another doubt; inactive = no such curve, though single readings can be large; an effect the other way counts as inactive or inconclusive.

Results for CCC(C)(C(=O)NC1CCCC1)N(Cc1cccs1)C(=O)Cc1cccs1 (stereo not drawn) ?
HTT ATP protect: 2.2%; IMPase inh: 10.7; NPSR antagonist: -25.7%[46.1 µM]; HTT aggregate: -2.6%; IMPase Li inh: 33.8%[38.3 µM]; PNC inhibitor: 14.8

What do the screens show for `Cc1ccc(NC(=O)C2CCN(S(=O)(=O)c3c(C)[nH]c(=O)[nH]c3=O)CC2)cc1`?
HTT ATP protect: 7.8%[10 µM]; IMPase inh: -2.8[1.84 µM]; NPSR antagonist: -2.0%[46.1 µM]; HTT aggregate: 3.9%; IMPase Li inh: 10.3%[38.3 µM]; PNC inhibitor: -97.8*

What do the screens show for `CC[C@]1(O)C[C@H]2CN(CCc3c([nH]c4ccccc34)[C@](C(=O)OC)(c3cc4c(cc3OC)N(C=O)[C@H]3[C@@](O)(C(=O)OC)[C@H](OC(C)=O)[C@@]5(CC)C=CCN6CC[C@]43[C@H]65)C2)C1`?
HTT ATP protect: -76.7%[1.9 µM]; IMPase inh: 2.1

How did CCc1cc2c(=O)[nH]c(Cc3ccccc3)nc2s1 do in these assays?
HTT ATP protect: -13.4%; IMPase inh: -1.3; NPSR antagonist: -0.7%[46.1 µM]; HTT aggregate: -2.7%; IMPase Li inh: 13.3%[38.3 µM]; PNC inhibitor: -107.5*

Results for COc1cc(OC)c(C2Nc3ccccc3-c3nnc(SCc4ccccc4)nc3O2)cc1OC (stereo not drawn) ?
IMPase inh: -6.8

Results for CCC(/C=C1\Sc2ccc(OC)cc2N1CCO)=C\c1sc2ccc(OC)cc2[n+]1CCO ?
HTT ATP protect: 12.1%[10 µM]; NPSR antagonist: 10µM*; HTT aggregate: inconclusive; IMPase Li inh: 56.6%; PNC inhibitor: -12.2

Results for CC1CCC(C(C)C)C(OC(=O)Cn2c(-c3ccc(F)cc3)[n+](C)c3ccccc32)C1 (stereo not drawn) ?
HTT ATP protect: -71.7%[10 µM]; IMPase inh: 2.9; NPSR antagonist: -14.8%; HTT aggregate: inconclusive; IMPase Li inh: 23.9%; PNC inhibitor: -4.6

What do the screens show for `CCOC(=O)Cn1c(=N)n(CCOc2ccc(Br)cc2)c2ccccc21`?
HTT ATP protect: -6.8%[10 µM]; NPSR antagonist: 36.0%; HTT aggregate: -11.0%[9.22 µM]

How did COc1ccccc1OCCNC1CCCC1 do in these assays?
HTT ATP protect: -59.5%; IMPase inh: -2.6; NPSR antagonist: 3.8%[46.1 µM]; HTT aggregate: 13.5%; IMPase Li inh: 7.5%[38.3 µM]; PNC inhibitor: -97.7*

How did CCOC(=O)CNS(=O)(=O)c1ccc(C(=O)O)cc1 do in these assays?
HTT ATP protect: -20.2%[0.074 µM]; IMPase inh: inconclusive; NPSR antagonist: -2.3%[46.1 µM]; HTT aggregate: 3.7%; IMPase Li inh: -13.4%[38.3 µM]; PNC inhibitor: 23.3

What do the screens show for `Nc1ncnc2c1ncn2[C@@H]1O[C@@H](CO)[C@H](O)[C@@H]1O`?
HTT ATP protect: 0.1%[1.9 µM]; IMPase inh: -0.9

How did Cc1occc1C(=O)NC(C)C12CC3CC(CC(C3)C1)C2 (stereo not drawn) do in these assays?
HTT ATP protect: 17.2%[10 µM]; NPSR antagonist: 19.6%; HTT aggregate: 0.5%[9.22 µM]; IMPase Li inh: 9.8%

How did O=C(CN1CCC(C(O)(c2ccccc2)c2ccccc2)CC1)Nc1cc(Cl)ccc1Cl do in these assays?
HTT ATP protect: -12.0%; IMPase inh: 7.2; NPSR antagonist: inconclusive; HTT aggregate: 0.8%; IMPase Li inh: 17.9%[38.3 µM]; PNC inhibitor: -100.0*

How did Cc1ccc(C)c(N2CCN(C(=O)C3CCCN(S(=O)(=O)c4c(C)[nH]c(=O)[nH]c4=O)C3)CC2)c1 (stereo not drawn) do in these assays?
HTT ATP protect: -12.6%; IMPase inh: -6.8; NPSR antagonist: -11.0%[46.1 µM]; HTT aggregate: -16.8%; IMPase Li inh: -0.8%[38.3 µM]; PNC inhibitor: -86.3*

Results for CCCC1(c2ccccc2)NC(=O)N(CC(=O)Nc2cc(C)on2)C1=O (stereo not drawn) ?
HTT ATP protect: 8.4%[10 µM]; NPSR antagonist: -3.1%; HTT aggregate: 11.7%; IMPase Li inh: 4.4%

Results for O=[N+]([O-])c1ccc(/C=N/Nc2nc(N3CCCCC3)nc(N3CCCCC3)n2)cc1 ?
HTT ATP protect: 12.3%[10 µM]; NPSR antagonist: inconclusive; HTT aggregate: 1.1%[9.22 µM]; IMPase Li inh: 17.2%

How did O=C(Nc1ccccc1F)Nc1cc(S(=O)(=O)N2CCOCC2)ccc1N1CCCC1 do in these assays?
HTT ATP protect: -8.8%; NPSR antagonist: -24.2%; HTT aggregate: 12.0%; IMPase Li inh: 3.3%

Results for CN1CC=C2C(C#N)=C(N)C(C#N)(C#N)C(c3ccsc3)C2C1 (stereo not drawn) ?
HTT ATP protect: -23.1%; IMPase inh: -6.3; NPSR antagonist: -2.6%[46.1 µM]; HTT aggregate: 9.3%; IMPase Li inh: -5.0%[38.3 µM]; PNC inhibitor: inconclusive

Results for COc1ccc(/C=C/C(=O)c2ccc(NC(=O)c3cccs3)cc2)cc1OC ?
HTT ATP protect: 9.5%[10 µM]; IMPase inh: -3.2[1.84 µM]; NPSR antagonist: inconclusive; HTT aggregate: 32.9%; IMPase Li inh: 15.9%[38.3 µM]; PNC inhibitor: -82.9*

Results for N#CC1=C(N)C(C#N)(C#N)[C@H](c2cccnc2)[C@H]2CN(C(=O)OCc3ccccc3)CC=C12 ?
NPSR antagonist: -38.5%; HTT aggregate: inconclusive; IMPase Li inh: 2.2%; PNC inhibitor: inconclusive

Results for Cc1ccc(S(=O)(=O)N2CCCC2C(=O)OCc2ccco2)cc1 (stereo not drawn) ?
HTT ATP protect: 7.7%; IMPase inh: 17.5; NPSR antagonist: -13.4%[46.1 µM]; HTT aggregate: 26.9%; IMPase Li inh: 19.1%[38.3 µM]; PNC inhibitor: -108.5*

How did Cc1c(CCC(=O)O)c(=O)n2c([nH]c3ccccc32)c1C#N do in these assays?
HTT ATP protect: -26.4%; IMPase inh: 5.8; NPSR antagonist: -3.8%[46.1 µM]; HTT aggregate: -3.0%; IMPase Li inh: 36.2%[38.3 µM]; PNC inhibitor: 1.9

Results for Cc1ccc(C)c(-n2nnnc2Sc2nnnn2-c2ccccc2)c1 ?
HTT ATP protect: -88.4%[10 µM]; IMPase inh: 5.3; NPSR antagonist: -14.0%[46.1 µM]; HTT aggregate: 20µM*; IMPase Li inh: 0.0%[38.3 µM]; PNC inhibitor: -0.4

How did COCCCNC(=O)C1CCN(S(=O)(=O)c2c(C)noc2/C=C\c2ccc(OC)cc2)CC1 do in these assays?
HTT ATP protect: -42.7%; IMPase inh: 0.0; NPSR antagonist: -16.4%[46.1 µM]; HTT aggregate: -8.8%; IMPase Li inh: 13.7%[38.3 µM]; PNC inhibitor: -109.2*

What do the screens show for `COC(=O)CCC(=O)c1oc2ccccc2c1NC(=O)CCCN1C(=O)c2ccccc2C1=O`?
HTT ATP protect: 5.1%; IMPase inh: 0.7; NPSR antagonist: -9.1%[46.1 µM]; HTT aggregate: 4.2%; IMPase Li inh: -9.0%[38.3 µM]; PNC inhibitor: 0.3

Results for CC1CCN(S(=O)(=O)c2ccc3c(c2)C(=NO)c2cc(S(=O)(=O)N4CCC(C)CC4)ccc2-3)CC1 ?
HTT ATP protect: -92.5%; IMPase inh: 9.6; NPSR antagonist: 0.501µM*; HTT aggregate: 3.16µM*; IMPase Li inh: 23.7%[38.3 µM]; PNC inhibitor: 11.1

Results for CCNc1nc(NCC)nc(N(C#N)CCOc2ccccc2)n1 ?
NPSR antagonist: -15.9%; IMPase Li inh: 2.0%

What do the screens show for `O=C(NS(=O)(=O)c1ccccc1)c1ccccc1F`?
HTT ATP protect: -16.4%[10 µM]; IMPase inh: -1.9; NPSR antagonist: -0.8%[46.1 µM]; HTT aggregate: -4.3%; IMPase Li inh: 16.3%[38.3 µM]; PNC inhibitor: -122.4*

Compound activity (PubChem)
